# Test results as given in the supplement of paper PMC8728848.
# About 410 targets per protein were measured; listed, in parts, are those with the strongest signals and a random draw of the rest.
# B1: PX9937F-bfa-516-16-516 (Bacteroides fragilis) (protein)
# chain: LDIDPTSSIADSNYWKTEAQFSTFNVGLHALLRECSFNFFLLGEPRADIYGDVPFGGEATQGMERLPFNTINKENTGISNFAGMYKVINQINLMIAKTKETTVLSEAGKNYYLGEAYGMRAYLYFHLLRSWGDVILYLDYTNGASLDLSNLSKAASPAEEVMKQIKEDITASEKGFGSDYSFKYGRYYWSMAATQMLKGEVYLWSGRQMGGGTADYTTAKTALQSIVSNANVSLQDDFSKVFAYNNKDNSEIIFSIRNAKDEYNMWDDRFRQNLVPQQAYMTSTYCNKEGVSFKDLPEGQLNGLIRLQIRYDLYNKAFRDGDTRKDASMTAVYQKQQDGTVKYIAPFCNKYQGVLLDGASQRSFLNDYPIYRYADCLLLLAEAKALLGEDPTAEINQVRERAYGKEFFEANKATLAYPNDKGDFYTDNKYMSGDEDPLEAILKERMREFMFEGKRWYDLRLLGADYVTKRTSAVATRLLWPINESVLTDNPALKQTPGYQN
# Legend:
# Assay in all cases: glycan array binding signal (z-score within array); higher = stronger binding
# Conditions in all cases: glycan notation: IUPAC condensed, linker removed
# [1] = biological target: Gal(b1-4)GlcNAc(b1-3)Gal(b1-4)GlcNAc(b1-3)Gal(b1-4)GlcNAc(b1-3)Gal(b1-4)GlcNAc(b1-3)Gal(b1-4)GlcNAc(b1-2)[Gal(b1-4)GlcNAc(b1-3)Gal(b1-4)GlcNAc(b1-3)Gal(b1-4)GlcNAc(b1-3)Gal(b1-4)GlcNAc(b1-3)Gal(b1-4)GlcNAc(b1-6)]Man(a1-6)[Gal(b1-4)GlcNAc(b1-3)Gal(b1-4)GlcNAc(b1-3)Gal(b1-4)GlcNAc(b1-3)Gal(b1-4)GlcNAc(b1-3)Gal(b1-4)GlcNAc(b1-2)Man(a1-3)]Man(b1-4)GlcNAc(b1-4)[Fuc(a1-6)]GlcNAc
# Outline: (§1)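 The Consortium for Functional Glycomics database supplied 3228 glycan arrays, of which those lacking an available protein sequence were dropped. The binding signal, a within-array Z-score, was averaged across arrays of the same protein sequence and across linkers. Negative scores can be read as non-binding.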
# [2] = biological target: Gal(b1-4)GlcNAc(b1-3)Gal(b1-4)[Fuc(a1-3)]GlcNAc(b1-3)Gal(b1-4)[Fuc(a1-3)]GlcNAc
# Outline: as §1
# [3] = biological target: Gal(b1-4)GlcNAc(b1-3)[Gal(b1-4)GlcNAc(b1-6)]Gal(b1-4)GlcNAc
# Outline: as §1
# [4] = biological target: Gal(b1-4)GlcNAc(b1-6)GalNAc
# Outline: as §1
# [5] = biological target: Gal(b1-4)GlcNAc(b1-6)[Gal(b1-3)]GalNAc
# Outline: as §1
# Gal3S(b1-4)Glc6S = biological target: Gal3S(b1-4)Glc6S
# Outline: as §1
# GalNAc(a1-3)Gal = biological target: GalNAc(a1-3)Gal
# Outline: as §1
# [6] = biological target: GalNAc(b1-3)Gal(a1-4)Gal(b1-4)GlcNAc
# Outline: as §1
# GalNAc(b1-4)Gal(b1-4)Glc = biological target: GalNAc(b1-4)Gal(b1-4)Glc
# Outline: as §1
# GalNAc3S(b1-4)GlcNAc3S = biological target: GalNAc3S(b1-4)GlcNAc3S
# Outline: as §1
# GlcA(b1-3)Gal = biological target: GlcA(b1-3)Gal
# Outline: as §1
# [7] = biological target: GlcNAc(a1-4)Gal(b1-4)GlcNAc(b1-3)Gal(b1-4)Glc
# Outline: as §1
# [8] = biological target: GlcNAc(a1-4)Gal(b1-4)GlcNAc(b1-3)Gal(b1-4)[Fuc(a1-3)]GlcNAc(b1-3)Gal(b1-4)[Fuc(a1-3)]GlcNAc
# Outline: as §1
# [9] = biological target: GlcNAc(b1-3)Gal(b1-4)GlcNAc(b1-2)Man(a1-3)[GlcNAc(b1-3)Gal(b1-4)GlcNAc(b1-2)Man(a1-6)]Man(b1-4)GlcNAc(b1-4)[Fuc(a1-6)]GlcNAc
# Outline: as §1
# [10] = biological target: GlcNAc(b1-3)Gal(b1-4)GlcNAc(b1-3)Gal(b1-4)GlcNAc(b1-3)Gal(b1-4)GlcNAc(b1-2)Man(a1-3)[GlcNAc(b1-3)Gal(b1-4)GlcNAc(b1-3)Gal(b1-4)GlcNAc(b1-3)Gal(b1-4)GlcNAc(b1-2)Man(a1-6)]Man(b1-4)GlcNAc(b1-4)GlcNAc
# Outline: as §1
# [11] = biological target: GlcNAc(b1-3)Gal(b1-4)GlcNAc(b1-6)[Gal(b1-3)]GalNAc
# Outline: as §1
# [12] = biological target: GlcNAc(b1-4)Gal(b1-4)GlcNAc
# Outline: as §1
# Kdn(a2-3)Gal(b1-3)GalNAc = biological target: Kdn(a2-3)Gal(b1-3)GalNAc
# Outline: as §1
# [13] = biological target: Man(a1-2)Man(a1-2)Man(a1-3)Man
# Outline: as §1
# [14] = biological target: Man(a1-3)[Man(a1-6)]Man(a1-6)[Man(a1-3)]Man(b1-4)GlcNAc(b1-4)GlcNAc
# Outline: as §1
# [15] = biological target: Neu5Ac(a2-3)Gal(b1-3)GlcNAc(b1-3)Gal(b1-3)GlcNAc
# Outline: as §1
# [16] = biological target: Neu5Ac(a2-3)Gal(b1-3)[Fuc(a1-4)]GlcNAc(b1-3)Gal(b1-4)[Fuc(a1-3)]GlcNAc
# Outline: as §1
# Neu5Ac(a2-3)Gal(b1-4)Glc = biological target: Neu5Ac(a2-3)Gal(b1-4)Glc
# Outline: as §1
# [17] = biological target: Neu5Ac(a2-3)Gal(b1-4)GlcNAc(b1-3)Gal(b1-4)GlcNAc(b1-3)Gal(b1-4)GlcNAc
# Outline: as §1
# [18] = biological target: Neu5Ac(a2-3)Gal(b1-4)GlcNAc(b1-3)[Neu5Ac(a2-3)Gal(b1-4)GlcNAc(b1-6)]GalNAc
# Outline: as §1
binder,measurement,setting,value
B1,glycan array binding signal (z-score),[1],20.8
same,glycan array binding signal (z-score),[2],-0.12
same,glycan array binding signal (z-score),[3],-0.235
same,glycan array binding signal (z-score),[4],0.084
same,glycan array binding signal (z-score),[5],0.054
same,glycan array binding signal (z-score),Gal3S(b1-4)Glc6S,-0.009
same,glycan array binding signal (z-score),GalNAc(a1-3)Gal,0.114
same,glycan array binding signal (z-score),[6],1.48
same,glycan array binding signal (z-score),GalNAc(b1-4)Gal(b1-4)Glc,1.77
same,glycan array binding signal (z-score),GalNAc3S(b1-4)GlcNAc3S,-0.23
same,glycan array binding signal (z-score),GlcA(b1-3)Gal,-0.361
same,glycan array binding signal (z-score),[7],-0.323
same,glycan array binding signal (z-score),[8],0.511
same,glycan array binding signal (z-score),[9],1.82
same,glycan array binding signal (z-score),[10],0.988
same,glycan array binding signal (z-score),[11],-0.127
same,glycan array binding signal (z-score),[12],-0.271
same,glycan array binding signal (z-score),Kdn(a2-3)Gal(b1-3)GalNAc,-0.345
same,glycan array binding signal (z-score),[13],-0.273
same,glycan array binding signal (z-score),[14],0.247
same,glycan array binding signal (z-score),[15],-0.249
same,glycan array binding signal (z-score),[16],-0.15
same,glycan array binding signal (z-score),Neu5Ac(a2-3)Gal(b1-4)Glc,-0.325
same,glycan array binding signal (z-score),[17],-0.282
same,glycan array binding signal (z-score),[18],-0.202
